Laboratory results: PubChem BioAssay
Calls of active or inactive are those of the source.

Experiments:
[1] = test system: Plasmodium falciparum Sir2 (PF13_0152, Sir2A); experiment: pfSir2 binders on small-molecule microarrays, primary screen, biochemical, small-molecule microarray, 635 nm fluorescence (AID 1098); conditions: small-molecule microarray binding, fluorescence 635 nm; higher = more signal;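 also: score merges spot fluorescence intensity with its signal-to-noise ratio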
[2] = small-molecule microarray binders of probe aDKK1, primary screen, biochemical, biotinylated probe, 635/667 nm fluorescence (AID 1099); conditions: higher = more signal;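 also: score merges 667nm spot fluorescence with signal to noise across triplicate slides; reference of the scale not given here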
[3] = small-molecule microarray binders of probe aCHRDL2, primary screen, biochemical, biotinylated probe, 635/667 nm fluorescence (AID 1100); conditions: higher = more signal
[4] = splicing luciferase reporter signal modulators, primary screen, spliceosome inhibition project, cell-based, HEK293, splice +/- reporter (AID 1101); conditions: luminescence, 24 h, higher = more signal, called active from +8 up or from −8 down;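 also: HEK293 cells carrying a splicing-competent luciferase reporter gene; test concentration not given here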
[5] = biological target: Fibroblast growth factor 10 (Homo sapiens) (UniProt O15520); experiment: FGF10 binders on small-molecule microarrays, primary screen, biochemical, small-molecule microarray, 635 nm fluorescence (AID 1102); conditions: FGF10 binding, fluorescence 635 nm, higher = more signal
[6] = test system: glycogen synthase kinase-3 (GSK3A per assay name; protocol says GSK3B); experiment: GSK3 binders on small-molecule microarrays, primary screen, biochemical, small-molecule microarray, 635 nm fluorescence, GSK3A (AID 1103); conditions: small-molecule microarray binding, fluorescence 635 nm; higher = more signal; also: the record names both GSK3A and GSK3B
[7] = biological target: Epidermal growth factor receptor (Homo sapiens) (UniProt P00533); experiment: EGFR binders on small-molecule microarrays, primary screen, biochemical, small-molecule microarray, 635 nm fluorescence (AID 1104); conditions: EGFR binding, higher = more signal;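 also: score merges 667 nm emission intensity with spot signal to noise over triplicate slides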
[8] = biological target: Follistatin-related protein 3 (Homo sapiens) (UniProt O95633); experiment: FSTL3 binders on small-molecule microarrays, primary screen, biochemical, small-molecule microarray, 635 nm fluorescence (AID 1105); conditions: FSTL3 binding, higher = more signal;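 also: score merges emission near 667 nm and signal to noise per printed spot across three slides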
[9] = biological target: Dickkopf-related protein 1 (Homo sapiens) (UniProt O94907); experiment: DKK1 binders on small-molecule microarrays, primary screen, biochemical, small-molecule microarray, 635 nm fluorescence scan (AID 1106); conditions: DKK1 binding, higher = more signal;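 also: score merges emission near 667 nm with signal to noise over three replicate slides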
[10] = test system: Inhibin beta A chain (activin A); experiment: INHBA (activin A) binders on microarrays, primary screen, biochemical, small-molecule microarray, 635 nm fluorescence scan (AID 1107); conditions: small-molecule microarray binding, higher = more signal;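 also: mouse activin A protein probed at 4.33 µg/mL on printed slides; score merges bound-protein fluorescence near 667 nm with spot signal-to-noise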

Sequence of Epidermal growth factor receptor (Homo sapiens) (P00533 whole entry, looked up): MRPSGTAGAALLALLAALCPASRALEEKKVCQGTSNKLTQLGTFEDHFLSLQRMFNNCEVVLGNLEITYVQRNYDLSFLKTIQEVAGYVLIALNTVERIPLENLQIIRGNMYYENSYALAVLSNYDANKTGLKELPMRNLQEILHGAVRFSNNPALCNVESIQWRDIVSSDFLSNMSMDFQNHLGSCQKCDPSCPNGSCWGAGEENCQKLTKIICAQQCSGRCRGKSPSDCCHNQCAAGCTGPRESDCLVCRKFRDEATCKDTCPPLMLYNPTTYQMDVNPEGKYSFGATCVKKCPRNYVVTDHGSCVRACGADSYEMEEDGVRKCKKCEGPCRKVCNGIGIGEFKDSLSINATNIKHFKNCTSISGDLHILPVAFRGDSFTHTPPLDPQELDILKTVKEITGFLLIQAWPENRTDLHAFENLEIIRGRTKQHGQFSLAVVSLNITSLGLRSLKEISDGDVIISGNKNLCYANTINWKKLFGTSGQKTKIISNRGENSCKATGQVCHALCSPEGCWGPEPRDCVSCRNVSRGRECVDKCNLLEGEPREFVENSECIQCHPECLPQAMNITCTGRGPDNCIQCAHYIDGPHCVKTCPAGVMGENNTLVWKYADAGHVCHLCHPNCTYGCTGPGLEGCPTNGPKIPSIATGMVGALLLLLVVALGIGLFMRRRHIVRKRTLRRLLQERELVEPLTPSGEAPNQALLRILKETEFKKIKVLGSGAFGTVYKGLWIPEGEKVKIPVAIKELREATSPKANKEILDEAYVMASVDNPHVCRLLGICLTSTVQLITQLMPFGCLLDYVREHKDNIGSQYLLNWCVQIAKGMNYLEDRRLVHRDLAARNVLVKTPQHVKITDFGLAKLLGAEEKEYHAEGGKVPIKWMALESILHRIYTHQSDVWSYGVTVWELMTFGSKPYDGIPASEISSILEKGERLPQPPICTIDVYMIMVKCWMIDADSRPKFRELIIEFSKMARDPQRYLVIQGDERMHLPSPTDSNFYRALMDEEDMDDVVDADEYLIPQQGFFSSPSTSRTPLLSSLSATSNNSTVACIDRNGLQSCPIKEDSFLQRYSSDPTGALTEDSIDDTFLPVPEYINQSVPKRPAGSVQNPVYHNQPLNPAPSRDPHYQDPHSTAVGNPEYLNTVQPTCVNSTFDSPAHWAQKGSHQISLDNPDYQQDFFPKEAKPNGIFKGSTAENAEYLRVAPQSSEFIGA
Sequence of Follistatin-related protein 3 (Homo sapiens) (O95633 whole entry, looked up): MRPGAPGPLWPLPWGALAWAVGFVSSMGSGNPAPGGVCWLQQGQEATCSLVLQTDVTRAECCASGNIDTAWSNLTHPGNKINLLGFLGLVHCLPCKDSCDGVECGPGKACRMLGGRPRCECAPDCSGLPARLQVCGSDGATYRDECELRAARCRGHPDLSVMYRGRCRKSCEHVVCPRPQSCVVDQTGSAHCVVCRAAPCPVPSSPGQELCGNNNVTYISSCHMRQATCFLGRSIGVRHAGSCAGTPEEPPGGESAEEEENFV
Sequence of Fibroblast growth factor 10 (Homo sapiens) (O15520 whole entry, looked up): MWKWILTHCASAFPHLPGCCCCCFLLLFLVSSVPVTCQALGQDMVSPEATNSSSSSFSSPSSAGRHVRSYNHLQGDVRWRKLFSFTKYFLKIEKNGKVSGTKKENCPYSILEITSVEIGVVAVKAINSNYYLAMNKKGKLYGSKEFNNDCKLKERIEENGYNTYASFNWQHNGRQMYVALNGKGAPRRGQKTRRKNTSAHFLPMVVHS
Sequence of Dickkopf-related protein 1 (Homo sapiens) (O94907 whole entry, looked up): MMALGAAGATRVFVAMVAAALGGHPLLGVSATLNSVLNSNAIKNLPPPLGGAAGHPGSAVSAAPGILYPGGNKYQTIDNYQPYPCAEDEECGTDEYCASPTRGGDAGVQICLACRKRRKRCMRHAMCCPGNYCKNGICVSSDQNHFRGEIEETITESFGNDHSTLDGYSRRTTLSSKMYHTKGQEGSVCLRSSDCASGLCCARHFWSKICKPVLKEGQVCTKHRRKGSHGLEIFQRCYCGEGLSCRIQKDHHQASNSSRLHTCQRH

Row | SMILES | composite z-score [1] | composite z-score [2] | composite z-score [3] | z-score [4] | composite z-score [5] | composite z-score [6] | composite z-score [7] | composite z-score [8] | composite z-score [9] | composite z-score [10]
1 | CC(C)Cc1ccc(CN2CC[C@@H](NS(=O)(=O)c3ccccc3)C2)cc1 | -0.265 | -0.367 | -0.747 | 3.53 (inactive) | -0.0725 | -0.375 | -0.608 | 0.0789 | 0.292 | 0.298
2 | COCCOC(=O)N1C(=O)[C@@]2(c3cc(C#CCCO)ccc31)[C@H](C(=O)NC[C@H](O)c1ccccc1)[C@H]1C(=O)O[C@H](c3ccccc3)[C@H](c3ccccc3)N1[C@@H]2c1ccc(O)cc1 | 0.0479 | -0.194 | 0.146 | -0.267 (inactive) | 0.518 | -0.417 | -0.243 | 0.599 | 0.165 | -0.0769
3 | COCCOC(=O)N1C(=O)[C@@]2(c3cc(C#CCNC(N)=O)ccc31)[C@H](C(=O)N1CCc3cc(OC)c(OC)cc3C1)[C@H]1C(=O)O[C@H](c3ccccc3)[C@H](c3ccccc3)N1[C@@H]2c1ccc(OCCO)cc1 | 1.06 | -0.0141 | -0.053 | -0.0304 (inactive) | 1.28 | -0.08 | 0.528 | 1.17 | 0.529 | 0.886
4 | O=C(O)[C@@]1(Cc2ccccc2)N=C(c2ccc(OCCCO)cc2)O[C@H]1c1ccccc1 | 1.03 | 0.116 | 0.614 | -0.674 (inactive) | 0.252 | -0.11 | -1.02 | 0.0206 | -0.872 | 0.779
5 | O=C1O[C@H](c2ccccc2)[C@H](c2ccccc2)N2[C@H]1[C@@H](C(=O)NC[C@H](O)c1ccccc1)[C@]1(C(=O)Nc3ccc(C#CCCO)cc31)[C@H]2c1ccc(O)cc1 | -0.229 | -0.145 | 0.0258 | -0.551 (inactive) | -0.716 | -1.28 | -0.286 | -1.17 | -0.523 | 0.644
6 | COC(=O)[C@@]1(Cc2ccccc2N=[N+]=[N-])COC(c2ccc(OCCCO)cc2)=N1 | 1.48 | 0.89 | 1.26 | -0.127 (inactive) | 0.0938 | 0.478 | -0.3 | -0.0373 | -0.349 | 1.52
7 | O=C1N(CCS(=O)(=O)c2ccccc2)Cc2ccccc2C[C@]12N=C(c1ccc(OCCCO)cc1)O[C@@H]2c1ccccc1 | 1.24 | 0.467 | 0.655 | -1.46 (inactive) | 1.4 | 1.3 | 0.477 | 1.18 | 0.784 | 1.4
8 | COCCOC(=O)N1C(=O)[C@@]2(c3cc(C#CCC(C(=O)OC)C(=O)OC)ccc31)[C@H](C(=O)N1CCCCCCC1)[C@H]1C(=O)O[C@H](c3ccccc3)[C@H](c3ccccc3)N1[C@@H]2c1ccc(OCCO)cc1 | 1.74 | 2.72 | 1.65 | 0.161 (inactive) | 1.45 | 1.35 | 1.76 | 1.65 | 2.25 | 1.62
9 | COC(=O)[C@@]1(Cc2ccc(OC)cc2)[C@H]2c3cc(C(=O)N(C)C)n(Cc4c(OC)[nH]cc(C)c4=O)c3C[C@H]2CN1C(=O)c1ccccc1 | 1.04 | 1.8 | 0.628 | -1.07 (inactive) | 0.0004 | -0.208 | 0.197 | 0.037 | -0.41 | 1.23
10 | CCCCCN1CC=CC23O[C@@H]4C=CCOC(=O)[C@@H]4[C@H]2C(=O)N(CCCO)[C@@H]3C1=O (stereo not given in full) | 1.63 | -0.263 | 0.359 | -1.76 (inactive) | -0.519 | 0.462 | -0.681 | -0.264 | -0.49 | 0.908
11 | COc1ccc([Si](C)(C)[C@H]2[C@H](CCn3cc([C@H](O)c4ccccc4)nn3)O[C@@]3(C(=O)N(Cc4cccc(N5CCC5=O)c4)c4ccccc43)[C@@H]2C)cc1 | 1.32 | -0.144 | -0.206 | -1.4 (inactive) | 0.66 | -0.113 | -0.0533 | -0.108 | -0.0723 | 0.714
12 | CCOC(=O)C1=CCC(c2ccc([N+](=O)[O-])cc2)N(S(=O)(=O)c2ccc(C)cc2)C1 (stereo not given) | 0.376 | 0.616 | 0.983 | -0.22 (inactive) | -0.0502 | 0.0526 | -0.356 | 0.171 | -0.421 | 1.32
13 | COC(=O)[C@@]1(Cc2ccc(OC)cc2)[C@H]2c3cc(C(=O)N4CCCC4)n(Cc4ccccn4)c3C[C@H]2CN1C(=O)c1ccccc1 | 0.987 | 1.33 | 1.3 | -3.17 (inactive) | 0.928 | 1.2 | -0.0442 | 0.182 | -0.899 | 0.673
14 | CCCCC(CC)C(O)C1C=CC2C(=O)N(c3ccccc3)C(=O)C2N1Nc1ccccc1 (stereo not given) | 0.889 | 0.674 | 0.932 | -0.901 (inactive) | 0.753 | 0.0129 | -0.456 | 1.13 | -0.648 | 1.02
15 | CC(=O)NCCCC[C@@H]1NC(=O)[C@@H]2C[C@H](C(=O)NCCCCCCNC(=O)CS)[C@H](c3ccc(O)cc3)N2C1=O | 1.18 | -0.194 | 0.52 | 0.584 (inactive) | -0.37 | -0.0984 | -0.755 | -0.353 | -0.233 | -0.989
16 | CC(C)OC(=O)CC(=O)CC(O)c1ccc(C#N)cc1 (stereo not given) | -0.165 | 0.715 | 1.23 | -1.74 (inactive) | 0.169 | 0.148 | -0.361 | 0.078 | -0.997 | 0.891
17 | O=C1O[C@@H](c2ccccc2)[C@@H](c2ccccc2)N2[C@@H](c3ccc(OCCO)cc3)[C@]3(C(=O)Nc4ccc(C#CC5=CCCCC5)cc43)[C@@H](C(=O)O)[C@H]12 | 0.87 | 0.82 | 0.431 | 0.618 (inactive) | 0.43 | 0.661 | 0.257 | 0.636 | 0.581 | 0.784
18 | CN1C(=O)C2C(C1=O)C1C=C(CCCO)C2C(c2cccs2)N1C (stereo not given) | 1.78 | -0.722 | -0.681 | -0.0035 (inactive) | 0.248 | -0.76 | -0.106 | -0.473 | -0.559 | 0.561
19 | C=CCC(OC(C)=O)[C@@H]1[C@@H](N(Cc2ccc(-c3cccc(C(F)(F)F)c3)o2)C(=O)c2ccc(C)cc2)c2cc(OCCCO)ccc2N1C(=O)c1ccc(-c2ccccc2)cc1 (stereo not given in full) | 0.44 | -0.0544 | 0.0823 | -0.714 (inactive) | 0.0825 | -1 | -0.0697 | 0.473 | -0.0581 | 1.23
20 | Cc1ccc([C@H]2[C@H](C(=O)O)[C@H](Sc3ccccc3)[C@@H](C(C)C)N2S(=O)(=O)c2ccc(C)cc2)cc1 | 0.587 | -0.403 | 0.355 | 0.27 (inactive) | 0.95 | 1.22 | 0.151 | 0.905 | 0.168 | 0.417
21 | CC(C)C(O)C1C=CC2C(=O)N(c3ccccc3)C(=O)C2N1Nc1ccc(C#N)cc1 (stereo not given) | 1.08 | 1.27 | 1.26 | 0.251 (inactive) | 1.17 | 0.681 | 0.0839 | 1.22 | -0.512 | 0.942
22 | O=c1oc(-c2ccccc2)nc2cc(Br)ccc12 | 0.486 | -0.184 | -0.493 | -0.288 (inactive) | 0.312 | 0.838 | 0.448 | 0.582 | 0.508 | -0.0295
23 | C=CCC(OC(C)=O)[C@@H]1[C@@H](N(Cc2cc3ccccc3o2)C(=O)c2ccc(C)cc2)c2cc(OCCCO)ccc2N1C(=O)c1ccc2ccccc2c1 (stereo not given in full) | -0.119 | -0.0022 | 0.263 | -0.422 (inactive) | 0.299 | -0.274 | 0.105 | 0.194 | 0.0379 | 1.46
24 | NC(=O)NCC#Cc1ccc2c(c1)[C@]1(C(=O)N2)[C@H](C(=O)N2CCCCCCC2)[C@H]2C(=O)O[C@H](c3ccccc3)[C@H](c3ccccc3)N2[C@@H]1c1ccc(OCCO)cc1 | 1.2 | 2.11 | 1.36 | -0.144 (inactive) | 1.29 | 0.748 | 1.35 | 1.63 | 1.75 | 1.53
25 | O=C1O[C@H](c2ccccc2)[C@H](c2ccccc2)N2[C@H]1[C@@H](C(=O)Nc1nc3ccccc3s1)[C@]1(C(=O)Nc3ccccc31)[C@H]2c1ccc(O)cc1 | 1.57 | -0.0334 | 0.126 | -0.449 (inactive) | 0.939 | 1.08 | 0.598 | 1.31 | 1.11 | 0.435
26 | COCCOC(=O)N1C(=O)[C@@]2(c3cc(C#CCNC(N)=O)ccc31)[C@H](c1ccc(O)cc1)N1[C@H](c3ccccc3)[C@H](c3ccccc3)OC(=O)[C@H]1[C@@H]2C(=O)Nc1nc2ccccc2s1 | 0.809 | 0.668 | 0.476 | -0.564 (inactive) | 1.14 | 0.306 | 0.228 | 0.85 | 0.562 | 0.815
27 | O=C1OCCC=C[C@H]2OC34C=CCN(Cc5ccccc5)C(=O)[C@H]3N(CCCO)C(=O)[C@@H]4C12 (stereo not given in full) | 0.53 | -0.33 | -0.182 | -1.74 (inactive) | -0.745 | -1.44 | -0.873 | -0.512 | -0.179 | 0.399
